Calls of active or inactive are those of the source. The calls were made as follows: active = hit-call score of the fitted dose curve at least 0.9, where 1 is the maximum; inactive = score below 0.9.

Read-out in assay [1]: Monokine induced gamma interferon (MIG), CXCL9 (gene 4283)
As to the kind of experiment: BSK_hDFCGF_MIG: BioMAP Diversity Plus: hDFCGF Assay for Monokine induced gamma interferon (MIG) Biomarker Activity (AID 2283063). The note with it: primary human foreskin fibroblasts; actives raise or lower the signal. Summed up:
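Fibroblasts (human foreskin, primary) dosed, 24 h, MIG by ELISA; fit bidirectional vs DMSO.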

Read-out in assay [2]: Vascular cell adhesion molecule 1 (VCAM1), VCAM1 (gene 7412)
Put plainly: BSK_hDFCGF_VCAM1: BioMAP Diversity Plus: hDFCGF Assay for Vascular cell adhesion molecule 1 (VCAM1) Biomarker Activity (AID 2283065).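 As to AC50: VCAM-1 protein level quantified by ELISA after 24 h chemical exposure.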 Conditions: primary human foreskin fibroblasts; actives raise or lower the signal. Summed up: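 ELISA read-out of VCAM-1 on human skin fibroblasts, 24 h post-dose; gain or loss of signal fitted bidirectionally against DMSO baseline.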

Read-out in assay [3]: Intercellular Adhesion Molecule 1 (ICAM1), ICAM1 (gene 3383)
As to the kind of experiment: BSK_KF3CT_ICAM1: BioMAP Diversity Plus: KF3CT Assay for Intercellular Adhesion Molecule 1 (ICAM1) Biomarker Activity (AID 2283067). Conditions: primary human keratinocytes with fibroblasts; actives raise or lower the signal. Summed up: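 ELISA readout of ICAM-1; KF3CT human skin co-culture (keratinocytes + foreskin fibroblasts), 24 h post-dose; gain/loss fit vs DMSO baseline.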

Read-out in assay [4]: Interferon-gamma inducible Protein 10 (IP10), CXCL10 (gene 3627)
As to the kind of experiment: BSK_KF3CT_IP10: BioMAP Diversity Plus: KF3CT Assay for Interferon-gamma inducible Protein 10 (IP10) Biomarker Activity (AID 2283068). The note with it: primary human keratinocytes with fibroblasts; actives raise or lower the signal. Put shortly: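 ELISA read-out of IP-10 after 24 h chemical dosing of human skin primary co-culture (keratinocytes, foreskin fibroblasts). Gain or loss of signal relative to DMSO, bidirectional curve fit.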

Assay [5] can be described thus: BSK_KF3CT_SRB: Viability Assessment in the BioMAP Diversity Plus: KF3CT Assay (AID 2283069).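 Also: total protein by sulforhodamine B staining as a cytotoxicity measure; read 24 h after compound addition.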 The note with it: primary human keratinocytes with fibroblasts. Put shortly:
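Human keratinocyte and foreskin fibroblast co-culture exposed to chemical for 24 h. Total protein measured in parallel cultures by 0.1% sulforhodamine B staining after 10% TCA fixation, read at 560 nm; bidirectional fit relative to DMSO.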

Read-out in assay [6]: TIMP metallopeptidase inhibitor 2 (TIMP2), TIMP2 (gene 7077)
As to the kind of experiment: BSK_KF3CT_TIMP2: BioMAP Diversity Plus: KF3CT Assay for TIMP metallopeptidase inhibitor 2 (TIMP2) Biomarker Activity (AID 2283071). The note with it: primary human keratinocytes with fibroblasts; actives raise or lower the signal. Put shortly:
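Cells: human keratinocytes co-cultured with foreskin fibroblasts. Treat with chemical, 24 h. Measure TIMP-2 by ELISA; fit curves bidirectionally vs DMSO baseline.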

Read-out in assay [7]: Transforming growth factor beta 1 (TGFb1), TGFB1 (gene 7040)
Put plainly: BSK_KF3CT_TGFb1: BioMAP Diversity Plus: KF3CT Assay for Transforming growth factor beta 1 (TGFb1) Biomarker Activity (AID 2283072). Conditions: primary human keratinocytes with fibroblasts; actives raise or lower the signal. Put shortly: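 Primary human skin cells (keratinocytes, foreskin fibroblasts) were co-cultured, exposed to test chemical and sampled at 24 h. TGF-b1 levels were measured by ELISA and fitted bidirectionally relative to DMSO.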

Read-out in assay [8]: C-C motif chemokine 2 (Homo sapiens) (UniProt P13500)
As to the kind of experiment: BSK_KF3CT_MCP1: BioMAP Diversity Plus: KF3CT Assay for Monocyte Chemoattractant Protein 1 (MCP1/CCL2) Biomarker Activity (AID 2283073). Conditions: primary human keratinocytes with fibroblasts; actives raise or lower the signal. Summed up:
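KF3CT skin co-culture (keratinocytes/foreskin fibroblasts), 24 h post-dose; MCP-1 by ELISA; gain/loss of signal fit bidirectionally vs DMSO baseline.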

Read-out in assay [9]: Matrix Metallopeptidase 9 (MMP9), MMP9 (gene 4318)
As to the kind of experiment: BSK_KF3CT_MMP9: BioMAP Diversity Plus: KF3CT Assay for Matrix Metallopeptidase 9 (MMP9) Biomarker Activity (AID 2283074).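 As to AC50: MMP9 protein level quantified by ELISA in the co-culture.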 The note with it: primary human keratinocytes with fibroblasts; actives raise or lower the signal. Summed up:
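Human keratinocyte and foreskin fibroblast co-culture exposed to chemicals for 24 h; MMP9 biomarker measured by ELISA, bidirectional fitting relative to DMSO; cytotoxicity tracked by SRB total protein staining in parallel cultures.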

Read-out in assay [10]: urokinase plasminogen activator (uPA), PLAU (gene 5328)
Put plainly: BSK_KF3CT_uPA: BioMAP Diversity Plus: KF3CT Assay for urokinase plasminogen activator (uPA) Biomarker Activity (AID 2283075). The note with it: primary human keratinocytes with fibroblasts; actives raise or lower the signal. Put shortly:
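Primary human keratinocyte/foreskin fibroblast co-culture exposed to chemical; uPA measured by ELISA at 24 h. Bidirectional fit versus DMSO, with parallel SRB total-protein staining for cytotoxicity.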

Read-out in another assay: CD40, CD40 (gene 958)
Put plainly: BSK_LPS_CD40: BioMAP Diversity Plus: LPS Assay for CD40 Biomarker Activity (AID 2283076). Conditions: primary human HUVEC with PBMC; actives raise or lower the signal. Summed up: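 ELISA readout of CD40 in HUVEC/PBMC co-culture (BSK_LPS system), 24 h post-dosing; bidirectional curve fit, DMSO baseline; parallel SRB total-protein staining for cytotoxicity.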

Read-out in assay [11]: E-selectin (Homo sapiens) (UniProt P16581)
As to the kind of experiment: BSK_LPS_Eselectin: BioMAP Diversity Plus: LPS Assay for Eselectin Biomarker Activity (AID 2283077). The note with it: primary human HUVEC with PBMC; actives raise or lower the signal. Summed up:
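ELISA readout of E-selectin, 24 h post-dose, HUVEC + PBMC co-culture (LPS system). Gain or loss of signal vs DMSO baseline, bidirectional fit.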

Read-out in assay [12]: Interleukin-8 (IL8), CXCL8 (gene 3576)
As to the kind of experiment: BSK_LPS_IL8: BioMAP Diversity Plus: LPS Assay for Interleukin-8 (IL8) Biomarker Activity (AID 2283078). The note with it: primary human HUVEC with PBMC; actives raise or lower the signal. Summed up:
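HUVEC + PBMC co-culture, LPS-activated; test chemicals dosed, IL-8 read by ELISA at 24 h. Bidirectional curve fit vs DMSO baseline (gain or loss of signal).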

Assay [13] is described as follows: BSK_LPS_SRB: Viability Assessment in the BioMAP Diversity Plus: LPS Assay (AID 2283079).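 Also: total protein by sulforhodamine B absorbance as a cytotoxicity measure; measured one day after compound addition; fitted in both directions against DMSO so loss or gain of signal counts.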 Conditions: primary human HUVEC with PBMC. Summed up:
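HUVEC + PBMC co-culture, LPS-stimulated; compound 24 h. 10% TCA fix, 0.1% SRB stain, A560. Bidirectional fit vs DMSO.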

Read-out in assay [14]: Interleukin-1 alpha (IL1a), IL1A (gene 3552)
As to the kind of experiment: BSK_LPS_IL1a: BioMAP Diversity Plus: LPS Assay for Interleukin-1 alpha (IL1a) Biomarker Activity (AID 2283080). The note with it: primary human HUVEC with PBMC; actives raise or lower the signal. Summed up:
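HUVEC/PBMC co-culture, LPS system; 24 h after dosing; IL-1a by ELISA; gain or loss of signal fitted bidirectionally vs DMSO baseline.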

Read-out in assay [15]: Monocyte Chemoattractant Protein-1 (MCP1), CCL2 (gene 6347)
As to the kind of experiment: BSK_LPS_MCP1: BioMAP Diversity Plus: LPS Assay for Monocyte Chemoattractant Protein-1 (MCP1) Biomarker Activity (AID 2283081).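 As to AC50: secreted MCP-1 protein quantified by ELISA in culture supernatant.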 The note with it: primary human HUVEC with PBMC; actives raise or lower the signal. Put shortly: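 ELISA read-out of MCP-1 after 24 h chemical dosing of a human umbilical vein endothelial cell/peripheral blood mononuclear cell co-culture stimulated with LPS. Gain or loss of signal fitted relative to DMSO controls.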

A short description of assay [16]: BSK_LPS_PGE2: BioMAP Diversity Plus: LPS Assay for Prostaglandin E2 (PGE2) Biomarker Activity (AID 2283082). Conditions: primary human HUVEC with PBMC; actives raise or lower the signal. Put shortly: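 LPS-activated HUVEC/PBMC co-culture; cmpd dosed, 24 h; PGE2 by ELISA; bidirectional fit vs DMSO; SRB (0.1%, TCA-fixed, 560 nm) in parallel plates for overt cytotox.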

Read-out in assay [17]: Interleukin-1 alpha (IL1a), IL1A (gene 3552)
As to the kind of experiment: BSK_KF3CT_IL1a: BioMAP Diversity Plus: KF3CT Assay for Interleukin-1 alpha (IL1a) Biomarker Activity (AID 2283070). Conditions: primary human keratinocytes with fibroblasts; actives raise or lower the signal. Summed up: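 Primary human keratinocyte plus foreskin fibroblast co-culture, dosed and measured at 24 h in 96-well plates. IL-1a level quantified by ELISA; bidirectional fit relative to DMSO.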

Chain of E-selectin (Homo sapiens) (P16581 whole entry, looked up): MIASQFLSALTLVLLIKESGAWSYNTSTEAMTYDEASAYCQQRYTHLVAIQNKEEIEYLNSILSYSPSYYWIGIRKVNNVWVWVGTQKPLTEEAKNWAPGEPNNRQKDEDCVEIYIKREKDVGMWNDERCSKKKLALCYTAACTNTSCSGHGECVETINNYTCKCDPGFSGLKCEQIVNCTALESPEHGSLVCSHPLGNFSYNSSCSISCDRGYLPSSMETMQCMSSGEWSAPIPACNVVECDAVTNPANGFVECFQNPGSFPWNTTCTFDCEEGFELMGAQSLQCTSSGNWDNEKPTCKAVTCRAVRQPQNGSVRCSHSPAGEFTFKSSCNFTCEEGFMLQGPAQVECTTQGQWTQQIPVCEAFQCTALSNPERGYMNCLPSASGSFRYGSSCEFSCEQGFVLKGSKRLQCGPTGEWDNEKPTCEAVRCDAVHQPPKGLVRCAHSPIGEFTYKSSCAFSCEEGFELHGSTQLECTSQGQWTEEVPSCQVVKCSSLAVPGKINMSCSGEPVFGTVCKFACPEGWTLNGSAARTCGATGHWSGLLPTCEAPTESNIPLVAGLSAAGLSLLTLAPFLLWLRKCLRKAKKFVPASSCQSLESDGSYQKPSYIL

Turning to `C1N2CN3CN1CN(C2)C3`, the result in assay [1], in assay [2], in assay [3], in assay [4], in assay [5] and in [6] was inactive. The outcome is “inactive” in [7]; “inactive” in [8]; “inactive” in assay [9]; “inactive” in [10]; “inactive” with CD40, CD40 (gene 958); “inactive” in assay [11]. Moreover, the result in assay [12], in assay [13], in assay [14], in assay [15] and in assay [16] was inactive.
`Cc1ccc(S(=O)(=O)O)cc1C`: the result in [1], in assay [2], in assay [3], in [4], in assay [5] and in assay [17] was inactive. The outcome was “inactive” in [6]; “inactive” in assay [7]; “inactive” in assay [8]; “inactive” in assay [9]; “inactive” in assay [10]; “inactive” in the assay with CD40, CD40 (gene 958). The outcome in assay [11], in assay [12], in assay [13], in [14] and in [16] was inactive.
As to `COC(=O)CC(=O)OC`, the outcome in [1], in assay [2], in assay [3], in assay [4], in assay [5] and in [6] was inactive. The outcome was “inactive” in assay [7]; “inactive” in assay [8]; “inactive” in assay [9]; “inactive” in [10]; “inactive” in the assay with CD40, CD40 (gene 958); “inactive” in [12]. In addition, the result in assay [13], in assay [14], in assay [15] and in assay [16] was inactive.
As for `CC[C@H](C)C(=O)O[C@H]1C[C@@H](C)C=C2C=C[C@H](C)[C@H](CC[C@@H]3C[C@@H](O)CC(=O)O3)[C@H]21`, the AC50 in assay [1] is 36.3 µM (active); in [2] it was 29.8 µM (active); in [3], 33.6 µM (active); in assay [4], 34.6 µM (active); in assay [5] it was 31.7 µM (active); in assay [6], 33.8 µM (active). Further, the AC50 in assay [7] was 33.3 µM (active); in assay [8], 32.5 µM (active); in [10] it was 32.5 µM (active); with CD40, CD40 (gene 958) it was 13.8 µM (active); in assay [11], 398 nM (active); in assay [13], 3.95 µM (active). Moreover, the AC50 in assay [14] is 3.95 µM (active). The outcome in [12], in assay [15] and in assay [16] was inactive.
With `O=c1n(CC2CO2)c(=O)n(CC2CO2)c(=O)n1CC1CO1` (stereo unspecified), the AC50 in assay [1] was 15.5 µM (active); in assay [2] it was 11.6 µM (active); in assay [9] it was 20 µM (active); in the assay with CD40, CD40 (gene 958) it was 16.3 µM (active); in assay [12], 10.8 µM (active); in assay [13], 12.2 µM (active). Besides, the AC50 in assay [15] was 19.5 µM (active). Moreover, the result in assay [3], in assay [4], in [5], in [6], in assay [7] and in [8] was inactive. The result in assay [10] and in [14] was inactive.
